JMJD2A Tudor inh = JMJD2A Tudor domain (human) inhibition. O75164. AlphaScreen JMJD2A-Tudor / H3K4me3 peptide binding. Potency, µM (series often up to 114 µM), inactives show at the highest dose activity change, negative = inhibition, most hits filed as inhibitors. hit rate 4.4% among 390,000. AID 504339; note: potency is the fitted concentration of half-maximal effect; % is set by controls: 0 for no effect and ±100 for the full control effect; nearly all actives have a fitted effect of over 50% in size
BAZ2B inh = BAZ2B (human) inhibition; AlphaScreen BAZ2B-H3K14Ac peptide displacement; AID 504333; Q9UIF8; Potency, µM (series often up to 114 µM), without a hit: at the top dose activity change, negative = inhibition, usual class: inhibitors; hit rate 4.4% among 360,000; note: potency is the fitted concentration of half-maximal effect; % is set by controls: 0 for no effect and ±100 for the full control effect; nearly all actives have a fitted effect of over 60% in size
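AlphaScreen displacement: compounds (up to 110uM) incubated 30 min at room temperature with a preformed 50 nM BAZ2B/50 nM biotinylated H3K14Ac peptide complex in PBS pH 7.4 with Tween-20. Donor and acceptor beads at 10 ug/mL final added, 20 min light-protected before reading.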
HP1b binding inh = blocks HP1-beta chromodomain binding to methylated histone tails | P83916 | AlphaScreen HP1-beta / biotin-H3K9me3 peptide binding | Potency, µM (highest dose often 114 µM), without a hit: at the top dose activity change, negative = inhibition, most hits filed as inhibitors | hit rate 0.56% among 390,000 | AID 540317; note: potency is the fitted concentration of half-maximal effect; nearly all actives have a fitted effect of over 70% in size
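AlphaScreen: HP1-beta (50 nM) preformed 30 min with biotin-H3(1-18)K9me3 peptide (50 nM) in PBS pH 7.4, 0.01% Tween-20. Compound added for 30 min at RT, then streptavidin donor/nickel chelate acceptor beads (10 ug/mL) for 30 min.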
G9a inh = inhibitors of human histone lysine methyltransferase G9a | Q96KQ7 | G9a H3K9 monomethylation, AlphaScreen, 2 h | Potency, µM (top dose mostly 102 µM), for the others: at the highest dose activity, negative = inhibition, most hits filed as inhibitors | hit rate 8.8% among 350,000 | AID 504332; note: potency is the fitted concentration of half-maximal effect; % is set by controls: 0 for no effect and ±100 for the full control effect; nearly all actives have a fitted effect of over 75% in size
Target sequence (Q96KQ7 913-1193 limits assumed): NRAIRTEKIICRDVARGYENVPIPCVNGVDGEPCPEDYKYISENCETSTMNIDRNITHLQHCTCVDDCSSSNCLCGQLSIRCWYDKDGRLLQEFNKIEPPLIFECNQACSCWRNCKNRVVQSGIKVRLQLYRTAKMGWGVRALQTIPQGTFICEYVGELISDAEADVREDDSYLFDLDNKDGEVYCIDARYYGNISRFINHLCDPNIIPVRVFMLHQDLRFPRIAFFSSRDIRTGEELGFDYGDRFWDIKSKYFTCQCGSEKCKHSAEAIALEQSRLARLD
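Compounds were preincubated with 20 nM G9a for 15 min, after which biotinylated H3K9 peptide (500 nM) and SAM (20 uM) started a 2 h room-temperature reaction. Monomethylated product was quantified by antibody-based AlphaScreen chemiluminescence.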
PLK1 PBD block = PLK1 (human) polo-box domain binding inhibition. hit rate 2.8% among 360,000. Plk1 PBD binding of FITC phosphopeptide, fluorescence polarization. Potency, µM, for the others: max response, negative = inhibition, actives largely listed as inhibitors. P53350; note: potency is the fitted concentration of half-maximal effect; series mostly up to about 57 µM; % is set by controls: 0 for no effect and ±100 for the full control effect; nearly all actives have a fitted effect of over 65% in size
PI5P4K alpha inh = blocks human PI5P4K alpha kinase activity | PI5P4Kalpha enzyme, ADP-Glo luminescence, 60 min; active compounds read low | P48426 | max response, % | AID 652105 | hit rate 1.2% among 330,000; active = max response of -50% or lower; inconclusive = between -30% and -50%; inactive = -30% or higher; note: value at the top dose of about 77 µM; % is set by controls: 0 for no effect and ±100 for the full control effect
Target sequence (P48426 whole entry, looked up): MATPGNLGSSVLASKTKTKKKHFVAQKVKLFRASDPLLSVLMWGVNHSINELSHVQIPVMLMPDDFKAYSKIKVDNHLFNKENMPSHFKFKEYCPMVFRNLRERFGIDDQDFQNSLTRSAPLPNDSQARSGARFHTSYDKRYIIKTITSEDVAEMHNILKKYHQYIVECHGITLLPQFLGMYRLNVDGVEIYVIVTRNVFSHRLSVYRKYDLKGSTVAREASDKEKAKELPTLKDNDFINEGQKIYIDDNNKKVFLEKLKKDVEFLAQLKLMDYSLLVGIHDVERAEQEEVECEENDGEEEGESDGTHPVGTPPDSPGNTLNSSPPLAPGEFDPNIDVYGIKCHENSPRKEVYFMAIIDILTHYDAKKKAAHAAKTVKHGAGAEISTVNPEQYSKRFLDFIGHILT
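Reactions run in 0.038 M HEPES pH 7.4, 0.28 mM EGTA, 0.1% CHAPS and 5% DMSO, with PI5P4Kalpha, substrate, compound and 5 microM ATP final, one hour at room temperature. Readout is ADP-Glo luminescence.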
* = called active by the depositor; ? = inconclusive; . = no result shown; ! = repeats disagree; [ ] = remark or other dose. The list is not random: actives were taken first. Their share in the collection is about 12%. Unless noted, calls come from the whole dose curve; as a rule, active = well fitted curve in the direction sought with a large enough effect; inconclusive = small, poorly fitted or top-dose-only effect, or another doubt; inactive = no such curve, though single readings can be large; an effect the other way counts as inactive or inconclusive.

SMILES	JMJD2A Tudor inh	BAZ2B inh	HP1b binding inh	G9a inh	PLK1 PBD block	PI5P4K alpha inh
CC1(C(=O)O)C=CCN1C(=O)c1ccccc1 (stereo not drawn)	-23.2%	-2.1%	28.0%	1.6%	-2.2%	2.2
CCN(CC)CCN1CCn2c3c(c4cc(C)ccc42)CCCC31 (stereo not drawn)	56.2µM*	?	6.3%	?	?	3.7
CCN(CC)C(=O)c1c([N+](=O)[O-])c(C(C)(C)C)nn1C	6.6%	-2.2%	35.0%	-0.7%[59 µM]	-1.1%	-0.9
COc1cccc(CNC(=O)[C@H](C)NC(=O)C2CCN(S(=O)(=O)c3ccccc3)CC2)c1	?	-6.2%	7.1%	-4.6%	26.7µM*	-3.8
O=C(CSCC(=O)OCn1nnc2ccccc2c1=O)Nc1ccc(Cl)cc1	0.7%	-22.3%	25.2%	44.7µM*	?	3.3
CCN(CC)S(=O)(=O)c1cc([N+](=O)[O-])ccc1NNC(=O)Nc1ccc(Cl)c(Cl)c1	-34.7%	31.6µM*	-3.2%	7.94µM*	-7.0%	-4.1
O=C(CC(=O)Nc1ccc(Cl)cc1)N/N=C\c1cccc(F)c1	-10.6%	-4.4%	-9.3%	19.7%	-5.0%	-12.0
CC(C)(C)S(=O)N1Cc2cc(CO)ccc2[C@@H]1CCO (stereo partly drawn)	10.3%	.	98.0%	.	-4.3%	2.8
CCc1cccc(C)c1NC(=O)C1CCCN1S(=O)(=O)c1cccc2nsnc12 (stereo not drawn)	-7.4%	-13.1%	31.2%	3.0%[59 µM]	.	.
COc1cccc(N2CCN(c3ccc4nnc(CCC(=O)O)n4n3)CC2)c1	-7.7%	.	29.6%	-1.5%[59 µM]	.	.
Cc1ccc(N2C(=O)SC(Cc3ccccc3)C2=O)cc1 (stereo not drawn)	-15.9%	-16.4%	?	8.91µM*	7.52µM*	?
N#Cc1cccc(-c2ccc3ncnc(NCc4ccccc4)c3c2)c1	.	.	.	3.9%[0.501 µM]	.	.
Cc1nc2[nH]c(=S)[nH]c2cc1Br	44.7µM*	0.0%	4.0%	3.98µM*	?	-14.8
CCOC(=O)C1CCN(S(=O)(=O)c2nc3nc(C)cc(C)n3n2)CC1	-18.3%[11.4 µM]	1.4%	-16.4%	2.1%[12.7 µM]	29.9µM*	0.2
COc1cc(C(=O)NC2CCN(Cc3ccccc3)CC2)cc(Cl)c1OC	-20.5%	8.8%	32.3%	-2.1%[2.33 µM]	-1.3%	4.7
O=C(Nc1cccc(F)c1)N1CC[C@@]2(CCCN(C(=O)c3ccncc3)C2)C1	.	.	.	-29.3%[12.7 µM]	.	.
CCOc1cc(/C=N/n2c(COc3ccccc3)n[nH]c2=S)ccc1O	?	-16.7%	24.0%	4.47µM*	-8.4%	-2.7
COc1ccc(N2CCN(C(=O)CCC(=O)N3CCOc4ccc(C)cc43)CC2)cc1	?	-8.1%	-10.5%	.	-9.9%	-3.3
CCN1C(=O)/C(=C\C(=O)c2cccs2)c2cc(Br)ccc21	28.2µM*	15.8µM*	22.4µM*	?	5.32µM*	2.6
CC(C)OP(=O)(c1ccc(N(C)C)cc1)C(O)c1ccc(N(C)C)cc1 (stereo not drawn)	4.47µM*	-11.9%	10.7%	15.5%[0.501 µM]	-2.8%	0.6
CS/C(N)=N/N=C/c1c(O)ccc2ccccc12	-16.9%[11.4 µM]	-17.9%	60.6%	11.2µM*	-13.9%	2.4
COCCn1c(C)cc(C(=O)CSc2ccc(NC(C)=O)cc2)c1C	-25.0%	-6.6%	5.1%	-12.0%[59 µM]	?	.
CCc1ccc(NC(=O)Cc2ccc(OC)cc2)cc1	.	7.5%	.	14.5%[59 µM]	.	.
Cc1ccc(S(=O)(=O)N2CC=C(C(=O)NCc3ccc(F)cc3)CC2)cc1	.	4.6%	.	22.4µM*	.	.
COc1ccc(F)cc1S(=O)(=O)N1CCCN(S(=O)(=O)c2cc(F)ccc2OC)CC1	-11.5%[11.4 µM]	-19.6%	-16.7%	2.8%[12.7 µM]	26.7µM*	-4.2
SMILES	JMJD2A Tudor inh	BAZ2B inh	HP1b binding inh	G9a inh	PLK1 PBD block	PI5P4K alpha inh
Cc1ccc(C)c(NC(=O)[C@@H]2CCCN2S(=O)(=O)c2ccccc2F)c1	-10.1%	6.0%	24.9%	14.8%[59 µM]	-6.1%	1.7
Cc1noc(C)c1NC(=O)N(C)C[C@@H]1Oc2ccc(NC(=O)Cc3cn(C)c4ccccc34)cc2CC(=O)N([C@H](C)CO)C[C@@H]1C	-21.0%	.	65.5%	.	-17.4%	0.6
COc1ccc(F)cc1-c1cc(C(=O)N2CCc3ccccc3C2)[nH]n1	.	.	.	.	-12.6%	0.2
Cc1cccnc1NCc1ccc(O)c2ncccc12	22.4µM*	12.6µM*	-15.3%	1.78µM*	18.9µM*	-2.0
O=C(Cn1cncn1)N/N=C/c1ccccc1O	56.2µM*	79.4µM*	44.9%	.	-5.5%	-6.5
COc1cc(C(=O)NCC(c2cccs2)N2CCOCC2)ccc1OCc1ccccc1 (stereo not drawn)	.	.	.	.	-11.2%	1.7
Cc1ccccc1NCC(=O)N=Nc1c(O)[nH]c2ccc([N+](=O)[O-])cc12	-20.5%	-6.4%	43.0%	?	-15.7%	-14.7
COc1cc2nc(N(CCCN(C)C)C(=O)c3ccc(S(=O)(=O)N(C)C4CCCCC4)cc3)sc2cc1OC	-35.2%	-29.1%	-15.0%	44.7µM*	-1.8%	-1.0
Cc1ccc(S(=O)(=O)N2CCCC(C(=O)O)C2)s1 (stereo not drawn)	?	-2.5%	13.2%	?	29.9µM*	1.3
CC(C)N(C(=O)Cn1cc(S(=O)(=O)Cc2ccc(Br)cc2)c2ccccc21)C(C)C	0.4%	-2.6%	35.4%	0.8%[59 µM]	.	.
O=C(O)c1cccc(NS(=O)(=O)c2ccc3c(c2)C(=O)c2ccccc2C3=O)c1	-10.9%	?	23.3%	.	-6.4%	-5.1
Cn1c(=O)c2cn(-c3ccccc3)cc2n(C)c1=O	-28.7%	-23.5%	55.8%	32.7%[12.7 µM]	-15.2%	-7.7
O=C(Nc1nnc(C2=COCCO2)o1)c1cccc(Br)c1	-2.8%	70.8µM*	34.6%	44.9%	-4.5%	-6.5
COc1cccc(-c2cc(NC=O)c3ncc(-c4ccc(C(C)=O)cc4)n3c2)c1	.	.	.	.	-5.1%	-67.6*
O=C(NC(=S)Nc1cccc(Cl)c1N1CCCCC1)c1cccs1	56.2µM*	-28.2%[57.1 µM]	?	-25.9%	-1.0%	.
CC(=O)NN1C(=O)/C(=C\c2ccccc2)SC1=S	-26.1%	-28.5%	25.3%	11.9%	5.2%	-13.9
N/C(Cn1cncn1)=N\NC(=O)c1ccc(Cl)cc1Cl	12.6µM*	-21.1%	?	8.91µM*	-26.7%	3.2
O=C1CCn2c1c(O)c1ccccc1c2=O	35.5µM*	.	-14.1%	.	-16.8%	9.0
Cn1nc(C(=O)OCC(=O)Nc2ccc(C(N)=O)cc2)c2ccccc2c1=O	6.2%	.	25.5%	.	4.1%	-0.3
Cc1ccc(-c2nc3c(c(SCC(=O)N4CCOCC4)n2)Cc2c(CO)cnc(C)c2O3)cc1	?	?	29.6%	14.1µM*	?	-5.7

High-throughput results from PubChem BioAssay.
